Measured values reported in PubChem BioAssay (Tox21).
Activity calls are given as the source filed them. The call rests on the fitted dose curve; in most records, active means well fitted curve in the direction sought with a large enough effect in the repeat runs; inconclusive means weak or mixed curves; inactive means flat fitted curve, though single readings scatter.

Assay: qHTS assay to test for compound auto fluorescence at 590 nm (red) in HepG2 cell free culture (AID 720684)
Details: cell-free medium autofluorescence, red 540/590 nm; series mostly up to 91.3 µM; fluorescence, % of Rose Bengal: at the top concentration
Excerpt: U.S. Tox21 Program National Center for Advancing Translational Sciences [NCATS] NIH Chemical Genomics Center [NCGC] U.S. Environmental Protection Agency [EPA] National Institutes of Environmental Health Sciences [NIEHS] National Toxicology Program [NTP] U.S. Food and Drug Administration [FDA] Tox21 Assay Overview: Compound auto fluorescence often interferes with screening of the compound library against various biological targets and signaling pathways. Some of these compounds may have fluorophoric properties. Such properties may interfere with the assay outputs resulting in false positives and/or negatives. To decrease such complications and ensure the compound activities are relevant in terms of biological response, the Tox21 10K compound library was screened for auto fluorescence. From the fluorophores used as reporter signals in our screening assays, the auto fluorescence equivalencies of compounds against three fluorophores have been evaluated: Triamterene, Fluorescein and Rose Bengal sodium for blue, green and red fluorescence, respectively. The fluorescence intensities were measured using Excitation/Emission wavelengths at 405/460nm, 485/535nm and 540/590nm for blue, green and red labels, respectively. This assay includes the red fluorescence data.
Tox21 Assay Protocol Summary: 5 uL of culture medium (MEM containing 10% FBS) per well was dispensed into black wall/clear bottom 1536-well plates using a Multidrop Combi Dispenser (ThermoFisher Scientific, Waltham, MA). After 23 nL compound or DMSO vehicle was transferred into assay plate by a pintool work station (Kalypsys, San Diego, CA), fluorescence intensities in the assay plates were measured by an Envision (PerkinElmer, Shelton, CT) plate reader using three labels for measuring blue, green and red fluorescence at […] 460, 535 and 590nm respectively.
On the % scale 0 is the no-effect control and ±100 the full control effect.

**Q.** For `Cc1ccccc1C(=O)Nc1ccc(C(=O)N2CCCC(O)c3cc(Cl)ccc32)c(C)c1` (stereo not given), which “fluorescence, % of Rose Bengal” value is on record?
**A.** The value was -0.113% [at 46 µM] (inactive).

**Q.** For `O=C1CCN(c2ccccc2)N1`, which “fluorescence, % of Rose Bengal” value is on record?
**A.** The value was 0.0081% (inactive).

**Q.** For `CN1[C@@H]2CC[C@H]1CC(OC(=O)c1c[nH]c3ccccc13)C2` (stereo not given in full), which “fluorescence, % of Rose Bengal” value is on record?
**A.** Its value is -0.163% [at 46 µM] (inactive).

**Q.** Which “fluorescence, % of Rose Bengal” value does the source give for `O=C1CCCc2ccccc21` here?
**A.** Its value is -0.185% (inactive).

**Q.** Which “fluorescence, % of Rose Bengal” value does the source give for `CCOc1ccc(NS(=O)(=O)c2ccc(N)cc2)nn1` here?
**A.** The value was 0.0984% [at 46 µM] (inactive).

**Q.** With `CCCCCCCCOC(=O)CCCCCCCCC(=O)OCCCCCCCC` as the molecule, how does the “fluorescence, % of Rose Bengal” value read?
**A.** Its value is -0.142% (inactive).

**Q.** With `Cc1ccc([N+](=O)[O-])cc1Cl` as the molecule, how does the “fluorescence, % of Rose Bengal” value read?
**A.** Its value is 0.0244% [at 95.7 µM] (inactive).

**Q.** Which “fluorescence, % of Rose Bengal” value does the source give for `CC(C)C(=O)OC/C=C/c1ccccc1` here?
**A.** The value was -0.143% (inactive).

**Q.** Which “fluorescence, % of Rose Bengal” value does the source give for `CC(C)(C)C1CCCCC1=O` (stereo not given) here?
**A.** The value was 0.0132% (inactive).

**Q.** With `CC1=CC(=O)CC(C)(C)C1=O` as the molecule, how does the “fluorescence, % of Rose Bengal” value read?
**A.** Its value is 0.026% [at 95.7 µM] (inactive).

**Q.** With `CCCCC(=O)O[C@]1(C(=O)CO)[C@H](C)C[C@H]2[C@@H]3CCC4=CC(=O)C=C[C@]4(C)[C@@]3(F)[C@@H](O)C[C@@]21C` as the molecule, how does the “fluorescence, % of Rose Bengal” value read?
**A.** Its value is 0.0466% [at 46 µM] (inactive).

**Q.** With `O=C(O)CN(CCN(CC(=O)O)CC(=O)O)CCN(CC(=O)O)CC(=O)O` as the molecule, how does the “fluorescence, % of Rose Bengal” value read?
**A.** The value was 0.381% [at 46 µM] (inactive).

**Q.** Which “fluorescence, % of Rose Bengal” value does the source give for `CC1=NN(c2cc(Cl)c(S(=O)(=O)O)cc2Cl)C(=O)C1N=Nc1ccc(S(=O)(=O)O)cc1` (stereo not given) here?
**A.** The value was 0.0592% (inactive).

**Q.** Which “fluorescence, % of Rose Bengal” value does the source give for `C[C@@H]1CN(c2c(F)c(F)c3c(=O)c(C(=O)O)cn(C4CC4)c3c2F)C[C@H](C)N1` here?
**A.** Its value is -0.341% [at 46 µM] (inactive).

**Q.** Which “fluorescence, % of Rose Bengal” value does the source give for `CCOC(=O)NCCC[Si](OCC)(OCC)OCC` here?
**A.** Its value is -0.0759% (inactive).

**Q.** For `CCCCNc1ccc(C(=O)OCCN(CC)CC)cc1`, which “fluorescence, % of Rose Bengal” value is on record?
**A.** Its value is -0.074% [at 46 µM] (inactive).

**Q.** Which “fluorescence, % of Rose Bengal” value does the source give for `Cc1ccc(C)c(N)c1` here?
**A.** Its value is 0.0508% (inactive).

**Q.** For `CCCCCOc1ccc(C2SC(=O)NC2=O)cc1OCC` (stereo not given), which “fluorescence, % of Rose Bengal” value is on record?
**A.** Its value is 0.396% [at 46 µM] (inactive).

**Q.** Which “fluorescence, % of Rose Bengal” value does the source give for `CCCOCCC` here?
**A.** The value was 0.0605% (inactive).

**Q.** Which “fluorescence, % of Rose Bengal” value does the source give for `OCCN1CCN(CCO)CC1` here?
**A.** The value was -0.052% [at 95.7 µM] (inactive).

**Q.** Which “fluorescence, % of Rose Bengal” value does the source give for `Cc1ccc(C(C)C)cc1O` here?
**A.** Its value is 0.0015% (inactive).

**Q.** For `CN1CCN(C2=Nc3ccccc3Oc3ccc(Cl)cc32)CC1`, which fluorescence, % of Rose Bengal is on record?
**A.** The fluorescence, % of Rose Bengal was -0.256% [at 18.6 µM] (inactive).

**Q.** For `CCCCCCCCCCCCOCCOS(=O)(=O)O`, which “fluorescence, % of Rose Bengal” value is on record?
**A.** Its value is -0.0164% (inactive).

**Q.** Which “fluorescence, % of Rose Bengal” value does the source give for `CCN(O)CC` here?
**A.** Its value is -0.0169% (inactive).

**Q.** Which “fluorescence, % of Rose Bengal” value does the source give for `CCCCCCCCCCCCCCCCOP(=O)([O-])OCC[N+](C)(C)C` here?
**A.** Its value is -0.124% [at 46 µM] (inactive).

**Q.** For `COc1ccc(S(=O)(=O)Nc2nnc(CC(C)C)s2)cc1`, which outcome is on record?
**A.** Its outcome is “inactive”.

**Q.** With `CCCCCCC` as the molecule, how does the “fluorescence, % of Rose Bengal” value read?
**A.** The value was -0.0052% [at 95.7 µM] (inactive).

**Q.** Which fluorescence, % of Rose Bengal does the source give for `CCCCNc1cc(C(=O)O)cc(S(N)(=O)=O)c1Oc1ccccc1` here?
**A.** The fluorescence, % of Rose Bengal was 0.449% [at 18.6 µM] (inactive).

**Q.** Which “fluorescence, % of Rose Bengal” value does the source give for `FC(F)(F)c1ccccc1` here?
**A.** Its value is -0.367% (inactive).

**Q.** Which “fluorescence, % of Rose Bengal” value does the source give for `Cc1ccc(C=O)s1` here?
**A.** The value was 0.0284% (inactive).

**Q.** With `CC(C)=CCC[C@](C)(O)[C@@H]1CC=C(C)CC1` as the molecule, how does the “fluorescence, % of Rose Bengal” value read?
**A.** Its value is 0.0357% (inactive).

**Q.** For `CC(=O)Oc1cc(C(C)C)c(OCCN(C)C)cc1C`, which fluorescence, % of Rose Bengal is on record?
**A.** The fluorescence, % of Rose Bengal was -0.418% [at 18.6 µM] (inactive).

**Q.** For `CCCCCCCCCC/C=C/C#N`, which “fluorescence, % of Rose Bengal” value is on record?
**A.** The value was 0.297% (inactive).

**Q.** Which outcome does the source give for `COc1ccccc1N1CCN(CCCNc2cc(=O)n(C)c(=O)n2C)CC1` here?
**A.** The outcome was “inactive”.

**Q.** For `O=C1N(c2ccccc2)c2ccccc2C1(Cc1ccncc1)Cc1ccncc1`, which “fluorescence, % of Rose Bengal” value is on record?
**A.** Its value is -0.0086% [at 46 µM] (inactive).

**Q.** For `N#Cc1ccc(C(c2ccc(C#N)cc2)n2cncn2)cc1`, which outcome is on record?
**A.** Its outcome is “inactive”.

**Q.** With `O=c1[nH]c(=O)n([C@H]2C[C@H](O)[C@@H](CO)O2)cc1C(F)(F)F` as the molecule, how does the “fluorescence, % of Rose Bengal” value read?
**A.** Its value is -0.124% [at 46 µM] (inactive).

**Q.** With `CCCCCCCOC(=O)CCC` as the molecule, how does the “fluorescence, % of Rose Bengal” value read?
**A.** The value was -0.313% (inactive).

**Q.** For `CCNCCO`, which “fluorescence, % of Rose Bengal” value is on record?
**A.** The value was 0.101% (inactive).

**Q.** Which “fluorescence, % of Rose Bengal” value does the source give for `OC[C@H]1O[C@@H](O[C@H]2[C@H](O)[C@@H](O)[C@H](O)O[C@@H]2CO)[C@H](O)[C@@H](O)[C@H]1O` here?
**A.** Its value is -0.0054% (inactive).
